Bioassay records as filed in PubChem BioAssay.
DT40 TDP1 no CPT – qHTS for Inhibitors of human tyrosyl-DNA phosphodiesterase 1 (TDP1): qHTS in cells in absence of CPT; DT40 Tdp1-/- hTDP1 cells, no CPT, ATP luminescence, 48 h; Potency, µM (highest dose often 46.2 µM), most hits filed as inhibitors; hit rate 15% among 420,000; AID 686978, 2013; note: nearly all actives have a fitted effect of over 55% in size
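Luminescent ATP content (CellTiter-Glo) served as the growth readout. Knockout chicken DT40 cells expressing human TDP1 were exposed to compounds without camptothecin for a minimum 48 hr at 37 °C.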
HepG2 tox – HepG2 cytotoxicity, counter-screen for TGF-b inhibitors; HepG2 CAGA-GFP viability, ATP luminescence, 18 h; Potency, µM (doses to about 46.1 µM), hits mostly cytotoxic; hit rate 0.76% among 410,000; AID 588856
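HepG2 CAGA-GFP cells (1000/well, DMEM with 1% FBS) received compound, then TGF-beta at 500 pg/mL final, and were incubated 18 hours at 37 degrees C. Viability was read by CellTiter-Glo luminescence. Media-only wells were set as complete cell-killing and DMSO as no toxicity.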
TGFb inhibitor – TGF-b pathway inhibition; HepG2 CAGA-GFP TGF-b/SMAD3 reporter, GFP fluorescence, 18 h; TGF-beta stimulated, 500 pg/mL final; Potency, µM (top dose mostly 46.1 µM), actives largely listed as inhibitors; hit rate 1.2% among 410,000; AID 588855; note: nearly all actives have a fitted effect of over 65% in size
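TGF-beta reporter screen: HEPG2 CAGA-GFP, 1% FBS, 500 pg/mL TGF-beta final, 18 h; per-cell GFP summed per well; curves fitted and categorized by class.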
IL1B secr inh – blocks inflammasome-driven IL-1 beta release; THP-1 LPS/ATP IL-1B secretion, AlphaLISA, 16 h; stronger effect = lower value; activity change, % at 57.5 µM; hit rate 4.7% among 360,000; AID 743279; in the data active = activity change below about -50%; inconclusive = mostly about -30% to -49%
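THP-1 cells pretreated 1 hr with compounds (up to 57.5 uM final), then stimulated with LPS (250 ng/mL final) plus ATP (1.25 mM final); secreted IL-1B measured by AlphaLISA after 16 hr, decreased signal indicating inhibition.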
TDP1 block – TDP1 (human) enzyme inhibition; Q9NUW8; recombinant TDP1, AlphaScreen DNA substrate cleavage; Potency, µM (doses to about 130 µM), hits mostly inhibitors; hit rate 0.28% among 350,000; AID 485290; note: nearly all actives have a fitted effect of over 40% in size
Target sequence (Q9NUW8 whole entry, looked up): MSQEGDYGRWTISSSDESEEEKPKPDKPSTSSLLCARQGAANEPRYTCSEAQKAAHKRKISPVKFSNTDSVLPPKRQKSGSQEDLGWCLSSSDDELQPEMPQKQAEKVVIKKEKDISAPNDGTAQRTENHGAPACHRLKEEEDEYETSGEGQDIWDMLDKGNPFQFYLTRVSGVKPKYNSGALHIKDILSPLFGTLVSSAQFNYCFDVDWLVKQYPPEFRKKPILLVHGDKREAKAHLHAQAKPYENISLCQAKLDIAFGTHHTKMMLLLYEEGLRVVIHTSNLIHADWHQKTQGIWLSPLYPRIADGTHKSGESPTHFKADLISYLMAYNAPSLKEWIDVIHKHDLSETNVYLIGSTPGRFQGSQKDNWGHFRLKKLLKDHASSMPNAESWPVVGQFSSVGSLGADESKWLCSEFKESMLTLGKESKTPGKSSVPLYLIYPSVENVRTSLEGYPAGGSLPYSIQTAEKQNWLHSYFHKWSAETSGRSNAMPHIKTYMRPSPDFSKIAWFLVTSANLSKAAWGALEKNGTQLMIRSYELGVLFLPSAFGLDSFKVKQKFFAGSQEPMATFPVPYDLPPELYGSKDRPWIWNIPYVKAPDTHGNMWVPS
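Enzyme-compound mixtures sat 15 min at room temperature, followed by a 5 min reaction with 15 nM final substrate and 10 min with AlphaScreen beads. Recombinant human Tdp1 was used at 1 nM final.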
DT40 TDP1 CPT – growth inhibition of DT40 Tdp1-/-;hTDP1 cells with camptothecin (screen for TDP1 inhibitors); chicken DT40 Tdp1-/-;hTDP1 cells + 20 nM CPT, ATP luminescence, 48 h; Potency, µM (highest dose often 46.2 µM), actives largely listed as inhibitors; hit rate 12% among 420,000; AID 686979; note: nearly all actives have a fitted effect of over 55% in size
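Chicken DT40 Tdp1-/- cells stably complemented with human TDP1 were seeded at 400 cells/well in medium containing 20 nM camptothecin, exposed to pin-transferred compounds, and grown at 37 °C for at least 48 hr. Viability was read as ATP luminescence.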
Large screens that a line does not name were inactive; ! = not active in a repeat. Hits are enriched below; roughly 19% of the tested compounds scored in any of these assays. Unless noted, calls come from the whole dose curve; as a rule, active = well fitted curve in the direction sought with a large enough effect; inconclusive = small, poorly fitted or top-dose-only effect, or another doubt; inactive = no such curve, though single readings can be large; an effect the other way counts as inactive or inconclusive.

CC(C)C(c1nnnn1C1CCCCC1)N1CCc2ccccc21 (stereo unspecified)	DT40 TDP1 no CPT inconclusive, DT40 TDP1 CPT inconclusive
CCN(CC)CCCn1c(-c2ccccc2)nc2c(N3CCOCC3)nc(C)nc21	none (no result: DT40 TDP1 no CPT, HepG2 tox, TGFb inhibitor, IL1B secr inh, DT40 TDP1 CPT)
Oc1ccc(C[C@H]2CNC(=S)N2C[C@H]2CCCN2C[C@H](Cc2ccccc2)N2C[C@H](Cc3ccccc3)N(CC3CCCCC3)C2=S)cc1	DT40 TDP1 no CPT 13µM, DT40 TDP1 CPT inconclusive (no result: HepG2 tox, TGFb inhibitor, TDP1 block)
CCCC/C=C/C(NC(=O)OCc1ccccc1Cl)c1ccccc1 (stereo unspecified)	none (no result: DT40 TDP1 no CPT, HepG2 tox, TGFb inhibitor, IL1B secr inh, DT40 TDP1 CPT)
CC1CCc2ccc(F)cc2N1S(=O)(=O)c1cccs1 (stereo unspecified)	DT40 TDP1 no CPT inconclusive, TGFb inhibitor inconclusive, DT40 TDP1 CPT inconclusive
CC1=C(C(=O)OC2CCCC2)C(c2coc3ccccc3c2=O)C2=C(CC(C)(C)CC2=O)N1 (stereo unspecified)	DT40 TDP1 no CPT inconclusive, DT40 TDP1 CPT 16µM
COc1cccc(-c2cccc(NC(=O)C3CCN(Cc4ccc(C)o4)CC3)c2)c1	DT40 TDP1 no CPT inconclusive
CCN1C(=O)[C@H]2[C@@H](c3ccc(SC4CCCCC4)cc3)N3CCCC[C@@]3(C(=O)OC)[C@H]2C1=O	DT40 TDP1 no CPT 16µM, DT40 TDP1 CPT 15µM
CCOc1ccc(NC(=O)C(NS(=O)(=O)c2cccc3nsnc23)c2ccccc2)cc1 (stereo unspecified)	DT40 TDP1 no CPT inconclusive, DT40 TDP1 CPT inconclusive (no result: IL1B secr inh)
COc1cc2c(cc1OC)C(C)N(CCN1C(=O)c3ccccc3C1=O)CC2 (stereo unspecified)	none (no result: TDP1 block)
CCOC(=O)C1CCN(Cc2nc3ccc(Cl)cc3n2CCO)CC1	DT40 TDP1 no CPT inconclusive, DT40 TDP1 CPT 21µM
Cc1ccccc1C(=O)Nc1cccc(-c2cn3ccccc3n2)c1	DT40 TDP1 no CPT inconclusive, TGFb inhibitor inconclusive, IL1B secr inh -80, DT40 TDP1 CPT inconclusive
CCCN1CCN(S(=O)(=O)c2ccc(-n3cnnn3)cc2)CC1	none
CC(C)C(NS(C)(=O)=O)c1nnc2n1CCN(Cc1ccnc3ccccc13)CC2 (stereo unspecified)	DT40 TDP1 CPT inconclusive (no result: HepG2 tox, TGFb inhibitor, IL1B secr inh, TDP1 block)
COc1ccc(CNCC(O)(c2ccccc2)c2ccc(F)cc2)cc1OC (stereo unspecified)	DT40 TDP1 no CPT 15µM, IL1B secr inh -88, DT40 TDP1 CPT inconclusive (no result: TDP1 block)
Cc1ccc(-n2ncc(C(=O)NCc3ccc4c(c3)OCO4)c2C2CCN(C(=O)OC(C)(C)C)CC2)cc1C	DT40 TDP1 no CPT inconclusive, TGFb inhibitor inconclusive, DT40 TDP1 CPT 23µM (no result: IL1B secr inh)
COc1ccc(/C=C2/SC(=S)N(CCCC(=O)Nc3ccccc3C(=O)O)C2=O)cc1	none
COc1ccc(C(C[N+](=O)[O-])c2c(-c3ccccc3)cc3ccccn23)cc1OC (stereo unspecified)	DT40 TDP1 no CPT 15µM, DT40 TDP1 CPT 7.3µM
COc1ccc(N2CCN(C(=O)c3nn(C)c4c3CS(=O)(=O)c3ccccc3-4)CC2)cc1	DT40 TDP1 no CPT inconclusive, DT40 TDP1 CPT 23µM!
Cc1ccc(-n2c(CNc3ccc(F)cc3)nnc2SCC(=O)NCc2ccco2)cc1	DT40 TDP1 no CPT inconclusive, DT40 TDP1 CPT 16.4µM
O=C(O)CCC(=O)OCCCc1cc2ccccc2c(=O)o1	none
CC(Sc1ncn[nH]1)C(=O)Nc1cc(C(F)(F)F)ccc1Cl (stereo unspecified)	none
O=C(Nc1ccc(-c2cn3ccccc3n2)cc1)c1ccc(Cl)cc1	DT40 TDP1 no CPT 9.2µM, DT40 TDP1 CPT 23µM
Cn1nc(C(=O)N2CCN(c3cccc(Cl)c3)CC2)c2c1-c1ccccc1S(=O)(=O)C2	DT40 TDP1 no CPT inconclusive, DT40 TDP1 CPT 18µM
CCOC(=O)c1c(C)nc2sc3c(=O)n(-c4ccc(C(C)=O)cc4)nnc3c2c1-c1ccc(Cl)cc1	DT40 TDP1 no CPT 16µM, TGFb inhibitor inconclusive, DT40 TDP1 CPT inconclusive
Cc1ccc(C(=O)NCC(=O)OCC(=O)c2c(N)n(C)c(=O)n(C)c2=O)cc1C	none
CC1(C)Cc2c(cnn2-c2ccc(F)cc2)C(NC(=O)CN2CCCCC2=O)C1 (stereo unspecified)	none
COCCn1c(C)cc(O)c(C(c2ccccc2)N2CCN(C)CC2)c1=O (stereo unspecified)	none (no result: IL1B secr inh)
